Records with an inconclusive call do not appear. A call without a number means that no potency is given here. Active and inactive are the calls of the source. Calls follow the shape of the dose curve; as a rule, active = well fitted inhibition curve with a large enough effect; inconclusive = small, poorly fitted or top-dose-only effect; inactive = flat fitted curve, though single readings scatter.
These compounds were tested on JCK (assay: qHTS profiling for inhibitors of Plasmodium falciparum proliferation (AID 504749; also: nearly all actives have a fitted effect of over 60% in size)). Settings: P. falciparum in erythrocytes, SYBR Green DNA, 72 h; series mostly up to 28.7 µM.
Method in brief: (§1)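 P. falciparum-infected erythrocytes (0.3% parasitemia, 2.5% hematocrit final) were exposed to compounds for 72 h at 37 C in 5% CO2, then lysed with SYBR Green buffer overnight at room temperature; parasite DNA fluorescence was normalized to artemisinin and DMSO controls.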
With O=C(O)c1cc(O)c2c(c1)[C@H]([C@H]1c3cc(C(=O)O)cc(O)c3C(=O)c3c(O[C@@H]4OC(CO)C(O)C(O)C4O)cccc31)c1cccc(O[C@@H]3OC(CO)C(O)C(O)C3O)c1C2=O (stereo partly specified) the Potency was “inactive”.
In the case of CC(C)CN(C[C@@H](OP(=O)(O)O)[C@H](Cc1ccccc1)NC(=O)O[C@@H]1CCOC1)S(=O)(=O)c1ccc(N)cc1, the Potency is reported as “inactive”.
With CCC(C)n1ncn(-c2ccc(N3CCN(c4ccc(OCC5COC(Cn6cncn6)(c6ccc(Cl)cc6Cl)O5)cc4)CC3)cc2)c1=O (stereo unspecified) the Potency was “inactive”.
With CC(C)CN(C[C@@H](O)[C@H](Cc1ccccc1)NC(=O)O[C@H]1CCOC1)S(=O)(=O)c1ccc(N)cc1 the Potency was “inactive”.

The compounds below were run on N140 in the same assay as above. Settings: P. falciparum in erythrocytes, SYBR Green DNA, 72 h; series mostly up to 28.7 µM.
Method in brief: as §1
O=C(O)c1cc(O)c2c(c1)[C@H]([C@H]1c3cc(C(=O)O)cc(O)c3C(=O)c3c(O[C@@H]4OC(CO)C(O)C(O)C4O)cccc31)c1cccc(O[C@@H]3OC(CO)C(O)C(O)C3O)c1C2=O (stereo partly specified) was tested, and the Potency was “inactive”.
For CC(C)CN(C[C@@H](OP(=O)(O)O)[C@H](Cc1ccccc1)NC(=O)O[C@@H]1CCOC1)S(=O)(=O)c1ccc(N)cc1, the Potency was “inactive”.
In the case of CCC(C)n1ncn(-c2ccc(N3CCN(c4ccc(OCC5COC(Cn6cncn6)(c6ccc(Cl)cc6Cl)O5)cc4)CC3)cc2)c1=O (stereo unspecified), the Potency is reported as “inactive”.
CC(C)CN(C[C@@H](O)[C@H](Cc1ccccc1)NC(=O)O[C@H]1CCOC1)S(=O)(=O)c1ccc(N)cc1 was tested, and the Potency was “inactive”.

These compounds were tested on P94_40 in the same assay as above. Settings: P. falciparum in erythrocytes, SYBR Green DNA, 72 h; series mostly up to 28.7 µM.
Method in brief: as §1
With O=C(O)c1cc(O)c2c(c1)[C@H]([C@H]1c3cc(C(=O)O)cc(O)c3C(=O)c3c(O[C@@H]4OC(CO)C(O)C(O)C4O)cccc31)c1cccc(O[C@@H]3OC(CO)C(O)C(O)C3O)c1C2=O (stereo partly specified) the Potency was “inactive”.
With CC(C)CN(C[C@@H](OP(=O)(O)O)[C@H](Cc1ccccc1)NC(=O)O[C@@H]1CCOC1)S(=O)(=O)c1ccc(N)cc1 the Potency was “inactive”.
In the case of CCC(C)n1ncn(-c2ccc(N3CCN(c4ccc(OCC5COC(Cn6cncn6)(c6ccc(Cl)cc6Cl)O5)cc4)CC3)cc2)c1=O (stereo unspecified), the Potency is reported as “inactive”.

What follows are compounds tested on PAD in the same assay as above. Settings: P. falciparum in erythrocytes, SYBR Green DNA, 72 h; series mostly up to 28.7 µM.
Method in brief: as §1
In the case of O=C(O)c1cc(O)c2c(c1)[C@H]([C@H]1c3cc(C(=O)O)cc(O)c3C(=O)c3c(O[C@@H]4OC(CO)C(O)C(O)C4O)cccc31)c1cccc(O[C@@H]3OC(CO)C(O)C(O)C3O)c1C2=O (stereo partly specified), the Potency is reported as “inactive”.
In the case of CC(C)CN(C[C@@H](OP(=O)(O)O)[C@H](Cc1ccccc1)NC(=O)O[C@@H]1CCOC1)S(=O)(=O)c1ccc(N)cc1, the Potency is reported as “inactive”.
For CCC(C)n1ncn(-c2ccc(N3CCN(c4ccc(OCC5COC(Cn6cncn6)(c6ccc(Cl)cc6Cl)O5)cc4)CC3)cc2)c1=O (stereo unspecified), the Potency was “inactive”.
For CC(C)CN(C[C@@H](O)[C@H](Cc1ccccc1)NC(=O)O[C@H]1CCOC1)S(=O)(=O)c1ccc(N)cc1, the Potency was “inactive”.

What follows are compounds tested on PC15 in the same assay as above. Settings: P. falciparum in erythrocytes, SYBR Green DNA, 72 h; series mostly up to 28.7 µM.
Method in brief: as §1
With O=C(O)c1cc(O)c2c(c1)[C@H]([C@H]1c3cc(C(=O)O)cc(O)c3C(=O)c3c(O[C@@H]4OC(CO)C(O)C(O)C4O)cccc31)c1cccc(O[C@@H]3OC(CO)C(O)C(O)C3O)c1C2=O (stereo partly specified) the Potency was “inactive”.
For CC(C)CN(C[C@@H](OP(=O)(O)O)[C@H](Cc1ccccc1)NC(=O)O[C@@H]1CCOC1)S(=O)(=O)c1ccc(N)cc1, the Potency was “inactive”.
CCC(C)n1ncn(-c2ccc(N3CCN(c4ccc(OCC5COC(Cn6cncn6)(c6ccc(Cl)cc6Cl)O5)cc4)CC3)cc2)c1=O (stereo unspecified) was tested, and the Potency was “inactive”.
In the case of CC(C)CN(C[C@@H](O)[C@H](Cc1ccccc1)NC(=O)O[C@H]1CCOC1)S(=O)(=O)c1ccc(N)cc1, the Potency is reported as “inactive”.

What follows are compounds tested on PC49 in the same assay as above. Settings: P. falciparum in erythrocytes, SYBR Green DNA, 72 h; series mostly up to 28.7 µM.
Method in brief: as §1
In the case of O=C(O)c1cc(O)c2c(c1)[C@H]([C@H]1c3cc(C(=O)O)cc(O)c3C(=O)c3c(O[C@@H]4OC(CO)C(O)C(O)C4O)cccc31)c1cccc(O[C@@H]3OC(CO)C(O)C(O)C3O)c1C2=O (stereo partly specified), the Potency is reported as “inactive”.
With CC(C)CN(C[C@@H](OP(=O)(O)O)[C@H](Cc1ccccc1)NC(=O)O[C@@H]1CCOC1)S(=O)(=O)c1ccc(N)cc1 the Potency was “inactive”.
With CCC(C)n1ncn(-c2ccc(N3CCN(c4ccc(OCC5COC(Cn6cncn6)(c6ccc(Cl)cc6Cl)O5)cc4)CC3)cc2)c1=O (stereo unspecified) the Potency was “inactive”.
CC(C)CN(C[C@@H](O)[C@H](Cc1ccccc1)NC(=O)O[C@H]1CCOC1)S(=O)(=O)c1ccc(N)cc1 was tested, and the Potency was “inactive”.

These compounds were tested on SC27B in the same assay as above. Settings: P. falciparum in erythrocytes, SYBR Green DNA, 72 h; series mostly up to 28.7 µM.
Method in brief: as §1
With O=C(O)c1cc(O)c2c(c1)[C@H]([C@H]1c3cc(C(=O)O)cc(O)c3C(=O)c3c(O[C@@H]4OC(CO)C(O)C(O)C4O)cccc31)c1cccc(O[C@@H]3OC(CO)C(O)C(O)C3O)c1C2=O (stereo partly specified) the Potency was “inactive”.
For CC(C)CN(C[C@@H](OP(=O)(O)O)[C@H](Cc1ccccc1)NC(=O)O[C@@H]1CCOC1)S(=O)(=O)c1ccc(N)cc1, the Potency was “inactive”.
For CCC(C)n1ncn(-c2ccc(N3CCN(c4ccc(OCC5COC(Cn6cncn6)(c6ccc(Cl)cc6Cl)O5)cc4)CC3)cc2)c1=O (stereo unspecified), the Potency was “inactive”.
For CC(C)CN(C[C@@H](O)[C@H](Cc1ccccc1)NC(=O)O[C@H]1CCOC1)S(=O)(=O)c1ccc(N)cc1, the Potency was “inactive”.

What follows are compounds tested on TAB109 in the same assay as above. Settings: P. falciparum in erythrocytes, SYBR Green DNA, 72 h; series mostly up to 28.7 µM.
Method in brief: as §1
O=C(O)c1cc(O)c2c(c1)[C@H]([C@H]1c3cc(C(=O)O)cc(O)c3C(=O)c3c(O[C@@H]4OC(CO)C(O)C(O)C4O)cccc31)c1cccc(O[C@@H]3OC(CO)C(O)C(O)C3O)c1C2=O (stereo partly specified) was tested, and the Potency was “inactive”.
With CC(C)CN(C[C@@H](OP(=O)(O)O)[C@H](Cc1ccccc1)NC(=O)O[C@@H]1CCOC1)S(=O)(=O)c1ccc(N)cc1 the Potency was “inactive”.
In the case of CCC(C)n1ncn(-c2ccc(N3CCN(c4ccc(OCC5COC(Cn6cncn6)(c6ccc(Cl)cc6Cl)O5)cc4)CC3)cc2)c1=O (stereo unspecified), the Potency is reported as “inactive”.
In the case of CC(C)CN(C[C@@H](O)[C@H](Cc1ccccc1)NC(=O)O[C@H]1CCOC1)S(=O)(=O)c1ccc(N)cc1, the Potency is reported as “inactive”.

From PubChem BioAssay (NCATS)
